# Test results from PubChem BioAssay AID1159580 (chemical genetic matrix, 2015).
# “And” between values parts separate entries of the source, which are not always exact repeats. Identical values can stand only once. In all, about 5,500 compounds went through this assay and about 2,000 (36%) were called active. Roughly 18% stayed inconclusive and do not appear here. No stated cut-off is given here; in the data, active means normalized growth mostly below about 0.91 (no sharp cut-off); inconclusive means no clear call, values can overlap the other calls; inactive means mostly above about 0.92. The list shows a part of the results.
# Assay: chemical genetic growth profiling, strain panel (AID 1159580);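 further: tested at 20 µM; growth read once vehicle control cultures reached saturation at 30 °C; 1 = growth at the plate median or of vehicle wells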
# Conditions: S. cerevisiae deletion strains, growth OD
smiles,measurement,setting,value
CCC(Cc1c(I)cc(I)c(N)c1I)C(=O)O (stereo not given),normalized growth,"locus YAL013W, strain DEP1, stronger effect = lower value",0.979 (inactive)
same,normalized growth,"locus YAL021C, strain ccr4, stronger effect = lower value",0.934 (inactive)
same,normalized growth,"locus YAL026C, strain drs2, stronger effect = lower value",0.889 (active)
same,normalized growth,"locus YAL030W, strain snc1, stronger effect = lower value",0.945 (inactive)
same,normalized growth,"locus YBL061C, strain skt5, stronger effect = lower value",0.955 (inactive)
same,normalized growth,"locus YBR009C, strain hhf1, stronger effect = lower value",0.861 (active)
same,normalized growth,"locus YBR021W, strain FUR4, stronger effect = lower value",1.03 (inactive)
same,normalized growth,"locus YBR023C, strain chs3, stronger effect = lower value",0.935 (inactive)
same,normalized growth,"locus YBR171W, strain sec66, stronger effect = lower value",0.921 (inactive)
same,normalized growth,"locus YBR229C, strain ROT2, stronger effect = lower value",0.989 (inactive)
same,normalized growth,"locus YBR231C, strain swc5, stronger effect = lower value",0.977 (inactive)
same,normalized growth,"locus YBR279W, strain paf1, stronger effect = lower value",0.945 (inactive)
same,normalized growth,"locus YCL011C, strain gbp2, stronger effect = lower value",0.905 (active)
same,normalized growth,"locus YCL016C, strain dcc1, stronger effect = lower value",0.934 (inactive)
same,normalized growth,"locus YCL029C, strain bik1, stronger effect = lower value",0.997 (inactive)
same,normalized growth,"locus YCL069W, strain vba3, stronger effect = lower value",0.907 (active)
same,normalized growth,"locus YCR088W, strain abp1, stronger effect = lower value",0.935 (inactive)
same,normalized growth,"locus YDL005C, strain med2, stronger effect = lower value",0.95 (inactive)
same,normalized growth,"locus YDL035C, strain GPR1, stronger effect = lower value",1 (inactive)
same,normalized growth,"locus YDL040C, strain nat1, stronger effect = lower value",0.96 (inactive)
same,normalized growth,"locus YDL074C, strain BRE1, stronger effect = lower value",1.01 (inactive)
same,normalized growth,"locus YDL101C, strain DUN1, stronger effect = lower value",1.01 (inactive)
same,normalized growth,"locus YDL134C, strain PPH21, stronger effect = lower value",1.01 (inactive)
same,normalized growth,"locus YDL192W, strain arf1, stronger effect = lower value",0.997 (inactive)
same,normalized growth,"locus YDR001C, strain nth1, stronger effect = lower value",0.927 (inactive)
same,normalized growth,"locus YDR069C, strain doa4, stronger effect = lower value",0.951 (inactive)
same,normalized growth,"locus YDR101C, strain arx1, stronger effect = lower value",1 (inactive)
same,normalized growth,"locus YDR137W, strain rgp1, stronger effect = lower value",0.71 (active)
same,normalized growth,"locus YDR150W, strain NUM1, stronger effect = lower value",1.01 (inactive)
same,normalized growth,"locus YDR159W, strain sac3, stronger effect = lower value",0.895 (inactive)
same,normalized growth,"locus YDR162C, strain NBP2, stronger effect = lower value",0.982 (inactive)
same,normalized growth,"locus YDR195W, strain ref2",0.992 (inactive)
same,normalized growth,"locus YDR297W, strain sur2, stronger effect = lower value",0.954 (inactive)
same,normalized growth,"locus YDR318W, strain mcm21, stronger effect = lower value",1 (inactive)
same,normalized growth,"locus YDR334W, strain swr1, stronger effect = lower value",0.942 (inactive)
same,normalized growth,"locus YDR335W, strain msn5, stronger effect = lower value",0.947 (inactive)
same,normalized growth,"locus YDR388W, stronger effect = lower value",0.996 (inactive)
same,normalized growth,"locus YDR392W, strain spt3, stronger effect = lower value",0.711 (active)
same,normalized growth,"locus YDR502C, strain sam2, stronger effect = lower value",0.991 (inactive)
same,normalized growth,"locus YEL003W, strain gim4, stronger effect = lower value",0.934 (inactive)
same,normalized growth,"locus YEL037C, strain rad23, stronger effect = lower value",0.947 (inactive)
same,normalized growth,"locus YEL061C, strain CIN8 (second series), stronger effect = lower value",0.942 (inactive)
same,normalized growth,"locus YEL061C, strain CIN8, stronger effect = lower value",0.994 (inactive)
same,normalized growth,"locus YER015W, strain faa2, stronger effect = lower value",0.977 (inactive)
same,normalized growth,"locus YER016W, strain bim1, stronger effect = lower value",0.927 (inactive)
same,normalized growth,"locus YER110C, stronger effect = lower value",1 (inactive)
same,normalized growth,"locus YER111C, strain swi4, stronger effect = lower value",0.925 (inactive)
same,normalized growth,"locus YER155C, strain BEM2 (second series), stronger effect = lower value",0.94 (inactive)
same,normalized growth,"locus YER155C, strain BEM2, stronger effect = lower value",1 (inactive)
same,normalized growth,"locus YER167W, strain BCK2, stronger effect = lower value",0.998 (inactive)
same,normalized growth,"locus YFR010W, strain ubp6, stronger effect = lower value",0.985 (inactive)
same,normalized growth,"locus YGL078C, strain dbp3, stronger effect = lower value",0.997 (inactive)
same,normalized growth,"locus YGL086W, strain mad1, stronger effect = lower value",0.986 (inactive)
same,normalized growth,"locus YGL167C, strain pmr1, stronger effect = lower value",0.928 (inactive)
same,normalized growth,"locus YGL173C, strain kem1, stronger effect = lower value",0.936 (inactive)
same,normalized growth,"locus YGL227W, strain vid30, stronger effect = lower value",0.949 (inactive)
same,normalized growth,"locus YGL240W, strain doc1, stronger effect = lower value",0.99 (inactive)
same,normalized growth,"locus YGL248W, strain PDE1, stronger effect = lower value",1 (inactive)
same,normalized growth,"locus YGL253W, strain hxk2, stronger effect = lower value",0.921 (inactive)
same,normalized growth,"locus YGR078C, strain PAC10, stronger effect = lower value",1.01 (inactive)
same,normalized growth,"locus YGR135W, strain pre9, stronger effect = lower value",1 (inactive)
same,normalized growth,"locus YGR229C, strain SMI1, stronger effect = lower value",1.02 (inactive)
same,normalized growth,"locus YGR252W, strain gcn5, stronger effect = lower value",1.04 (inactive)
same,normalized growth,"locus YHR013C, strain ard1, stronger effect = lower value",0.852 (inactive)
same,normalized growth,"locus YHR027C, strain rpn1, stronger effect = lower value",0.927 (inactive)
same,normalized growth,"locus YHR030C, strain SLT2, stronger effect = lower value",1 (inactive) and 0.148 (active)
same,normalized growth,"locus YHR079C, strain IRE1 (second series), stronger effect = lower value",1 (inactive)
same,normalized growth,"locus YHR079C, strain IRE1, stronger effect = lower value",0.135 (active)
same,normalized growth,"locus YHR094C, strain hxt1, stronger effect = lower value",1 (inactive)
same,normalized growth,"locus YHR129C, strain ARP1, stronger effect = lower value",0.957 (inactive)
same,normalized growth,"locus YHR142W, strain chs7, stronger effect = lower value",0.912 (inactive)
same,normalized growth,"locus YHR200W, strain rpn10, stronger effect = lower value",1 (inactive)
same,normalized growth,"locus YIL066C, strain RNR3, stronger effect = lower value",1 (inactive)
same,normalized growth,"locus YIL073C, strain SPO22, stronger effect = lower value",1.04 (inactive)
same,normalized growth,"locus YIL125W, strain kgd1, stronger effect = lower value",0.992 (inactive)
same,normalized growth,"locus YIR030C, strain dcg1, stronger effect = lower value",0.996 (inactive)
same,normalized growth,"locus YJL092W, strain hpr5, stronger effect = lower value",0.942 (inactive)
same,normalized growth,"locus YJL095W, strain BCK1 (second series), stronger effect = lower value",0.959 (inactive)
same,normalized growth,"locus YJL095W, strain BCK1, stronger effect = lower value",0.993 (inactive) and 0.112 (active)
same,normalized growth,"locus YJL115W, strain asf1, stronger effect = lower value",0.954 (inactive)
same,normalized growth,"locus YJL129C, strain trk1, stronger effect = lower value",0.931 (inactive)
same,normalized growth,"locus YJL134W, strain LCB3, stronger effect = lower value",1 (inactive)
same,normalized growth,"locus YJL154C, strain vps35, stronger effect = lower value",0.935 (inactive)
same,normalized growth,"locus YJL164C, strain tpk1, stronger effect = lower value",0.903 (active)
same,normalized growth,"locus YJL166W, strain qcr8, stronger effect = lower value",0.949 (inactive)
same,normalized growth,"locus YJL168C, strain set2, stronger effect = lower value",0.999 (inactive)
same,normalized growth,"locus YJL187C, strain SWE1 (second series), stronger effect = lower value",1.01 (inactive)
same,normalized growth,"locus YJR043C, strain POL32, stronger effect = lower value",1.03 (inactive)
same,normalized growth,"locus YJR066W, strain TOR1, stronger effect = lower value",0.0664 (active)
same,normalized growth,"locus YJR075W, strain HOC1, stronger effect = lower value",1.02 (inactive)
